Data on 26 molecules can be found in PubChem BioAssay (NCATS).

“And” between values parts separate entries of the source, which are not always exact repeats. Equal entries are not always repeated. A number with no mark means an inactive call. Inconclusive results are not listed. Entries that show only a call come without a potency. The source made the active and inactive calls. Unless noted, calls follow the shape of the dose curve; as a rule, active = well fitted curve in the direction sought with a large enough effect; inconclusive = small, poorly fitted or top-dose-only effect, or another doubt; inactive = no such curve, though single readings can be large; an effect the other way counts as inactive or inconclusive.

The nature of test [1]: qHTS assay for measurement of the activity of small molecule inhibitors on Zika virus induced Caspase-3 activity in human iPSC derived neural progenitor cells (hNPCs) (AID 1224857). Also: nearly all actives have a fitted effect of over 65% in size. The method, boiled down: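 Pretreat hNPCs with compound 1 h; infect ZIKV 2 FFU/cell; 6 h 37 C, 5% CO2; Caspase-Glo 3/7, 30 min RT; luminescence; normalize to no-virus and virus-only wells.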
Test [2] can be described thus: qHTS assay for measurement of the activity of small molecule inhibitors on Zika virus induced Caspase-3 activity in human astrocytoma cells (AID 1224859). The method, boiled down: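 Human SNB-19 astrocytoma cells in RPMI 1640 with 10% FBS receive compound one hour ahead of Zika virus at 2 FFU/cell. After 6 h infection, caspase-3/7 activity is detected by Caspase-Glo luminescence.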

A short description of test [3]: P-glycoprotein substrates identified in KB-3-1 adenocarcinoma cell line, qHTS therapeutic library screen (AID 1346986). Also: nearly all actives have a fitted effect of over 60% in size.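 Also: potency is read from the fitted curve at half-maximal effect; potency is for cytotoxicity meaning loss of cell viability.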 The method in brief: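 Dose-response cytotoxicity, KB-3-1 vs P-gp-high KB-8-5-11, no colchicine in assay medium. Read: CellTiter-Glo at 72 h.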
A short description of test [4]: P-glycoprotein substrates identified in KB-8-5-11 adenocarcinoma cell line, qHTS therapeutic library screen (AID 1346987). Also: nearly all actives have a fitted effect of over 65% in size. Also: potency is read from the fitted curve at half-maximal effect. The method, boiled down: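 In this qHTS, P-gp-rich KB-8-5-11 cells received library compounds across a concentration range. Viability was quantified by luminescence after 72 h at 37 degree C.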
On the technique in general: qHTS replaces the single test concentration by a dilution series.

Test [5] in a line: qHTS for Activators of Parkin Expression: LOPAC Validation Assay (FLuc Reporter) (AID 720573). The method, boiled down: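 Cells seeded, 24 h; compounds pinned, 7-pt dose response; 24 h at 37 C/5% CO2; volume reduced; FLuc reagent 10 min RT; luminescence read. Normalization: DMSO = 0, positive control = 100%.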
Test [6] deals with T1, Hexokinase-4 (Homo sapiens) + Glucokinase regulatory protein (Homo sapiens) (UniProt P35557+Q14397). In words: qHTS assay for inhibitors of recombinant human GCK-GKRP interaction: Diaphorase-coupled assay (AID 743205). The method, boiled down:
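25 mM Hepes pH 7.6, 5 mM glucose, 0.4 mM ATP, 4 U/ml G6PDH; 10 nM each GST-GCK/FLAG-GKRP. Kinetic fluorescence read, 1/min × 30 min. Normalized: DMSO ± enzyme = max/min.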

Test [7] has as its target T1, Hexokinase-4 (Homo sapiens) + Glucokinase regulatory protein (Homo sapiens). In words: qHTS assay for inhibitors of recombinant human GCK-GKRP interaction: ADP-Glo assay (AID 743206). The method in brief: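 Pin-transferred compounds meet a 15 nM GST-GCK/15 nM FLAG-GKRP/2 uM S6P mix (dispense concentrations). ATP is then added to 0.4 mM final with 5 mM glucose, and the reaction runs 60 min at room temperature. ADP is quantified luminescently.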

The target is the same in test [8]. In words: qHTS assay for inhibitors of recombinant human GCK-GKRP interaction: HTRF assay (AID 743207). The method in brief: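 5 nM GST-GCK + 5 nM FLAG-GKRP + 2 uM S6P, pH 7.1 buffer (25 mM Hepes, 2 mM MgCl2, 25 mM KCl, 1 mM DTT, Tween/BSA); pin-transferred cpd; anti-FLAG XL665/anti-GST K; 60 min RT; HTRF.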
Test [9] is described as follows: qHTS Assay for Identifying Gametocytocidal Compounds (AID 743244).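 Also: actives lower the fluorescent signal which means gametocytes are killed.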 The following applies: P. falciparum 3D7 stage III-V gametocytes, alamarBlue, 72 h; max response: stronger effect = lower value. The method, boiled down:
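Compounds are pinned into medium, gametocytes (stage III–V, 3D7, 20,000 cells/well) added, and plates held 72 h at 37 °C in 5% CO2. AlamarBlue follows for 24 h before fluorescence reading.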

A short description of test [10]: Natriuretic polypeptide receptor (hNpr1) antagonism - Pilot counterscreen GloSensor control cell line (AID 1347045; calls by dose curve; also: series mostly up to about 38 µM). The method in brief: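 HEK293 cGMP-sensor cells; 2% GloSensor reagent 2 h RT; LOPAC compounds in 1:5 titrations 30-50 min; 50 uM SNP 20 min; luminescence pre-read and post-read.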
A general note: The purpose of a counterscreen is to sort out artefacts and off-target activity.

T1 sequence (P35557 whole entry, looked up): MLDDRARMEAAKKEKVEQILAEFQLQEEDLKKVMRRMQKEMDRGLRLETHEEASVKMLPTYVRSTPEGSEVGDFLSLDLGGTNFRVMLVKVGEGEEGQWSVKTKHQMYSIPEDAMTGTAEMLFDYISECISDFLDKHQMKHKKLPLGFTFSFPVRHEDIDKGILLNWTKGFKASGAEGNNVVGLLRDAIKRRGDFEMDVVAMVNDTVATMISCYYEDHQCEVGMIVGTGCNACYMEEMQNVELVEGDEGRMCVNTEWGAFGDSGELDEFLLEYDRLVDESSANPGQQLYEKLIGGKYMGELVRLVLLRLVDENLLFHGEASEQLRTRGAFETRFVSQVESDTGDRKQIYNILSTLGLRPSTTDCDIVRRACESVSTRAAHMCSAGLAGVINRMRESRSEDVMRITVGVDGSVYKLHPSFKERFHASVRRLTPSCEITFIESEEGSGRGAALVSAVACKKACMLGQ
T1 sequence (Q14397 whole entry, looked up): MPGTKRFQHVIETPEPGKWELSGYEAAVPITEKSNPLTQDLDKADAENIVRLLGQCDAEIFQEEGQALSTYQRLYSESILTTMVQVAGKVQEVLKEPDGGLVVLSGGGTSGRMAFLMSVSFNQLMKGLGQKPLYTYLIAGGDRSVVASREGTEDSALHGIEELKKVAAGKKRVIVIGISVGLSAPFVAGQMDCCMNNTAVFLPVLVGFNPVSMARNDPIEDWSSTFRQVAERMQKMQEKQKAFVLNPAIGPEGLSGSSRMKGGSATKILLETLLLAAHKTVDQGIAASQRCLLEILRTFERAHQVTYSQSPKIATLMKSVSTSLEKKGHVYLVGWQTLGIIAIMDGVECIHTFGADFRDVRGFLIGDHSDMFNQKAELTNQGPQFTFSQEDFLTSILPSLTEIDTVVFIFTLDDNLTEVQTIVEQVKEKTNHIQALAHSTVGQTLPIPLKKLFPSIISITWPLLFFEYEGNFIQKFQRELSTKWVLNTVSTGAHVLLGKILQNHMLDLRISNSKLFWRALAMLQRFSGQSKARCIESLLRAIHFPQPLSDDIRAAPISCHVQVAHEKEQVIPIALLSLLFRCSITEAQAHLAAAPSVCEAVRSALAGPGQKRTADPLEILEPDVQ

Consider `CCC(C(=O)OCCN1CCOC(c2ccccc2)C1C)c1ccccc1` (stereo not drawn), for which, in test [1], the Potency result was “inactive”. In test [2], the call was inactive.
On to `Cc1coc2ccccc2c1=O`, for which the Potency entry in [1] was “inactive”. Moreover, the molecule was called inactive in test [2].
Consider `O=C(CCCCCCCCC#CI)Oc1ccccc1`, for which the Potency result in [1], in test [3] and in test [4] was “inactive” throughout. Further, the call in [2] was inactive.
`CCOC(=O)C(=O)CCc1ccccc1`: in [1], the Potency result was “inactive”. Moreover, in test [2], the molecule was classed as inactive.
For `COc1cc2c(cc1OC)CN(C(=O)[C@H](C)N[C@@H](CCc1ccccc1)C(=O)O)[C@H](C(=O)O)C2`, the Potency entry in test [1] was “inactive”. For the same molecule, in test [2], the molecule was called inactive.
In the case of `Cc1onc(-c2c(Cl)cccc2Cl)c1C(=O)Cl`, the Potency entry in test [1] is “inactive”. For the same molecule, the molecule was classed as inactive in test [2].
As for `O=C1c2ccccc2CCc2ccccc21`, in test [1], the Potency entry is “inactive”. Further, the result in test [2] was inactive.
With `CN1CCC(Nc2ncc3ncnc(Nc4ccc(F)c(Cl)c4)c3n2)CC1`, the Potency result in test [1] and in [4] was “inactive” in each case. The molecule was called inactive in test [2].
As for `Cc1cc(OCCOCC[N+](C)(C)Cc2ccccc2)ccc1C(C)(C)CC(C)(C)C`, the Potency result in test [1] and in [4] was “inactive” each time. For the same molecule, the outcome in test [2] was inactive.
In the case of `Cn1cnc2c(NCc3ccccc3)nc(NCCO)nc21`, the molecule was called inactive in test [5], in test [6], in [7], in [8] and in test [2]. Further, the max response in test [9] is 11.6%. For the same molecule, the Potency result in [1], in [3], in test [4] and in test [10] was “inactive” in each case.
In the case of `CC(=O)O[C@@H]1C(=O)O[C@@H]2[C@H]1OC(=O)[C@@H]2OC(C)=O`, the max response in [9] is 14.5%. The Potency result in [1], in test [3] and in test [4] was “inactive” throughout. In addition, the molecule was called inactive in test [2].
Take `CCCCC(O)/C=C(C)/C=C/C=C/C(=O)N1CCCC1=O` (stereo not drawn): the Potency entry in [1], in test [3] and in [4] was “inactive” each time. For the same molecule, the molecule was called inactive in test [2].
As for `CC(=O)Nc1ccn(C2COC(COC(=O)c3ccccc3)O2)c(=O)n1` (stereo not drawn), in test [9], the max response was -5.34%. Besides, the Potency entry in [1], in test [3] and in test [4] was “inactive” each time. The molecule was classed as inactive in test [2].
For `O=C(O)c1ccccc1S`, the Potency result in test [1] and in [4] was “inactive” in each case. Besides, the molecule was called inactive in test [2].
With `CCOc1ccc(NS(=O)(=O)c2ccc(N)cc2)nn1`, the Potency result in test [1] and in [4] was “inactive” throughout. The molecule was classed as inactive in test [2].
`CO[C@@H]1[C@@H](O[C@@H]2O[C@H](C)[C@@H](O[C@H]3C[C@@](C)(O)[C@@H](O)[C@H](C)O3)[C@H](N(C)C)[C@H]2O)[C@@H](CC=O)C[C@@H](C)[C@@H](O[C@@H]2CC[C@H](N(C)C)[C@@H](C)O2)/C=C/C=C/C[C@@H](C)OC(=O)C[C@H]1OC(C)=O`: the Potency result in test [1] and in test [4] was “inactive” throughout. In [2], the outcome was inactive.
Turning to `N[C@@H](Cc1cc(I)c(O)c(I)c1)C(=O)O`, the Potency result in test [1] and in test [4] was “inactive” each time. Besides, the outcome in test [2] was inactive.
Turning to `CCOC(=O)NNc1ccc(N(CC)CC(C)O)nn1` (stereo not drawn), the Potency result in [1] and in [4] was “inactive” throughout. Moreover, in test [2], the molecule was called inactive.
Take `OC1(c2ccc(Cl)c(C(F)(F)F)c2)CCN(CCCC(c2ccc(F)cc2)c2ccc(F)cc2)CC1`: the Potency entry in test [1] is “inactive”. For the same molecule, the molecule was classed as inactive in [2]. Besides, the Potency in [4] is 23.1 µM (active) and 20.6 µM (active).
Turning to `CCNC(=O)NCCCOc1cccc(CN2CCCCC2)c1`, the Potency result in test [1] and in [4] was “inactive” each time. Also, the molecule was called inactive in test [2].
`CO/N=C(/C(=O)N[C@@H]1C(=O)N2C(C(=O)OCOC(=O)C(C)(C)C)=C(C)CS[C@H]12)c1csc(N)n1`: the Potency entry in [1] and in [4] was “inactive” in each case. Also, the result in test [2] was inactive.
With `CN(CC1(C)CCCO1)S(=O)(=O)c1ccc(Cl)c(S(N)(=O)=O)c1` (stereo not drawn), the max response in test [9] was -10.7%. The Potency entry in test [1], in test [3] and in [4] was “inactive” throughout. For the same molecule, in test [2], the call was inactive.
Turning to `C[C@@]12CCC[C@H]1[C@@H]1CC[C@H]3C[C@@H](O)CC[C@]3(C)[C@H]1CC2`, the Potency result in [1] and in test [4] was “inactive” each time. For the same molecule, the call in [2] was inactive.
Consider `CC(C)=CCNc1ncnc2c1ncn2[C@@H]1O[C@H](CO)[C@@H](O)[C@H]1O`, for which, in test [1], the Potency result was “inactive”. In addition, the molecule was called inactive in test [2]. Moreover, the Potency in test [3] and in test [4] was 5.8 µM (active) each time.
Take `Cc1cccc(C)c1NC(=O)c1cc(S(N)(=O)=O)c(Cl)cc1O`: the Potency entry in test [1] and in test [4] was “inactive” in each case. Moreover, the molecule was classed as inactive in test [2].
For the molecule `CN1C(CSCC(F)(F)F)Nc2cc(Cl)c(S(N)(=O)=O)cc2S1(=O)=O` (stereo not drawn), the Potency result in test [1] and in [4] was “inactive” in each case. Further, the outcome in [2] was inactive.
